In PubChem BioAssay AID1159580 (chemical genetic matrix, 2015):
Values joined by “and” are separate entries in the source; they are usually repeats but may differ in a detail not shown here. Equal values may be shown once. Among all 5,500 compounds or so, about 2,000 (36%) were called active. Another 18% or so got no clear call; they are omitted. No stated cut-off is given here; in the data, active means normalized growth mostly below about 0.91 (no sharp cut-off); inconclusive means no clear call, values can overlap the other calls; inactive means mostly above about 0.92. This is one part of the list.

Experiment: chemical genetic growth profiling, strain panel (AID 1159580);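 further: tested at 20 µM; growth read once vehicle control cultures reached saturation at 30 °C; 1 = growth at the plate median or of vehicle wells; lower values mean less growth of the strain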
Conditions: S. cerevisiae deletion strains, growth OD

Measured: normalized growth

CCN(CC)C(C)CN1c2ccccc2Sc2ccccc21 (configuration not stated)
inactive: locus YAL013W, strain DEP1, hits give low values 0.983 | locus YAL030W, strain snc1, hits give low values 0.965 | locus YBR009C, strain hhf1, hits give low values 0.925 | locus YBR021W, strain FUR4, hits give low values 0.852 | locus YBR171W, strain sec66, hits give low values 0.998 | locus YBR229C, strain ROT2, hits give low values 0.982 | locus YBR231C, strain swc5, hits give low values 0.937 | locus YCL011C, strain gbp2, hits give low values 0.953 | locus YCL016C, strain dcc1, hits give low values 0.923 | locus YCL029C, strain bik1, hits give low values 0.933 | locus YCL061C, strain MRC1, hits give low values 0.932 | locus YCL069W, strain vba3, hits give low values 0.947 | locus YCR088W, strain abp1, hits give low values 0.986 | locus YDL005C, strain med2, hits give low values 1 | locus YDL035C, strain GPR1, hits give low values 0.917 | locus YDL040C, strain nat1, hits give low values 1 | locus YDL074C, strain BRE1, hits give low values 0.864 | locus YDL101C, strain DUN1, hits give low values 0.978 | locus YDL134C, strain PPH21, hits give low values 0.966 | locus YDL185W, strain tfp1, hits give low values 0.947 | locus YDL192W, strain arf1, hits give low values 0.97 | locus YDR001C, strain nth1, hits give low values 0.987 | locus YDR069C, strain doa4, hits give low values 0.973 | locus YDR101C, strain arx1, hits give low values 0.967 | locus YDR137W, strain rgp1, hits give low values 1.14 | locus YDR150W, strain NUM1, hits give low values 0.977 | locus YDR162C, strain NBP2, hits give low values 0.987 | locus YDR297W, strain sur2, hits give low values 0.939 | locus YDR318W, strain mcm21, hits give low values 0.926 | locus YDR334W, strain swr1, hits give low values 1.03 | locus YDR335W, strain msn5, hits give low values 0.959 | locus YDR392W, strain spt3, hits give low values 0.911 | locus YDR502C, strain sam2, hits give low values 0.954 | locus YEL003W, strain gim4, hits give low values 0.984 | locus YEL037C, strain rad23, hits give low values 0.984 | locus YEL061C, strain CIN8 (second series), hits give low values 0.992 | locus YEL061C, strain CIN8, hits give low values 0.991 | locus YER015W, strain faa2, hits give low values 0.937 | locus YER110C, hits give low values 0.956 | locus YER111C, strain swi4, hits give low values 0.987 | locus YER155C, strain BEM2, hits give low values 0.964 | locus YER167W, strain BCK2, hits give low values 0.909 | locus YFR010W, strain ubp6, hits give low values 0.914 | locus YGL078C, strain dbp3, hits give low values 0.98 | locus YGL086W, strain mad1, hits give low values 0.952 | locus YGL167C, strain pmr1, hits give low values 0.999 | locus YGL227W, strain vid30, hits give low values 0.995 | locus YGL248W, strain PDE1, hits give low values 0.957 | locus YGR078C, strain PAC10, hits give low values 0.905 | locus YGR135W, strain pre9, hits give low values 0.918 | locus YGR229C, strain SMI1, hits give low values 0.904 | locus YHR013C, strain ard1, hits give low values 0.972 | locus YHR030C, strain SLT2, hits give low values 0.976 and 1.03 | locus YHR079C, strain IRE1 (second series), hits give low values 0.935 | locus YHR079C, strain IRE1, hits give low values 1.06 | locus YHR094C, strain hxt1, hits give low values 0.95 | locus YHR129C, strain ARP1, hits give low values 0.986 | locus YHR200W, strain rpn10, hits give low values 0.95 | locus YIL066C, strain RNR3, hits give low values 0.97 | locus YIL073C, strain SPO22, hits give low values 0.767 | locus YIL125W, strain kgd1, hits give low values 0.98 | locus YIR030C, strain dcg1, hits give low values 0.953 | locus YJL092W, strain hpr5, hits give low values 0.954 | locus YJL095W, strain BCK1 (second series), hits give low values 0.946 | locus YJL095W, strain BCK1, hits give low values 0.861 and 1.02 | locus YJL115W, strain asf1, hits give low values 0.992 | locus YJL129C, strain trk1, hits give low values 1.04 | locus YJL134W, strain LCB3, hits give low values 0.986 | locus YJL154C, strain vps35, hits give low values 0.975 | locus YJL164C, strain tpk1, hits give low values 0.928 | locus YJL168C, strain set2, hits give low values 0.961 | locus YJL187C, strain SWE1 (second series), hits give low values 0.957 | locus YJR043C, strain POL32, hits give low values 0.903 | locus YJR066W, strain TOR1, hits give low values 0.872
active: locus YAL021C, strain ccr4, hits give low values 0.399 | locus YAL026C, strain drs2, hits give low values 0.77 | locus YBL061C, strain skt5, hits give low values 0.909 | locus YBR023C, strain chs3, hits give low values 0.889 | locus YBR279W, strain paf1, hits give low values 0.896 | locus YDR159W, strain sac3, hits give low values 0.775 | locus YDR195W, strain ref2 1.23 [resistant] | locus YDR388W, hits give low values 0.914 | locus YER016W, strain bim1, hits give low values 0.921 | locus YER155C, strain BEM2 (second series), hits give low values 0.751 | locus YGL173C, strain kem1, hits give low values 0.898 | locus YGL240W, strain doc1, hits give low values 0.799 | locus YGL253W, strain hxk2, hits give low values 0.907 | locus YGR252W, strain gcn5, hits give low values 0.72 | locus YHR027C, strain rpn1, hits give low values 0.796 | locus YHR142W, strain chs7, hits give low values 0.863 | locus YJL166W, strain qcr8, hits give low values 0.898 | locus YJL187C, strain SWE1, hits give low values 0.911
